In the library only some 19% were active in any assay of this set; here they are far more common.
TDP1 inh: qHTS Assay for Inhibitors of Tyrosyl-DNA Phosphodiesterase (TDP1). Potency, µM (doses to about 130 µM), most hits filed as inhibitors. recombinant TDP1, AlphaScreen DNA substrate cleavage. actives 0.28% (n = 350,000). AID 485290, 2010. Tyrosyl-DNA phosphodiesterase 1 (Homo sapiens), Q9NUW8; further: nearly all actives have a fitted effect of over 40% in size
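Compounds were preincubated with Tdp1 (1 nM final) for 15 min at room temperature before substrate (15 nM final) started a 5 min reaction; beads (10 ug/ml final) were then added for 10 min before AlphaScreen detection.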
DT40 TDP1 no CPT: qHTS for Inhibitors of human tyrosyl-DNA phosphodiesterase 1 (TDP1): qHTS in cells in absence of CPT; DT40 Tdp1-/- hTDP1 cells, no CPT, ATP luminescence, 48 h; Potency, µM (titrated, usually from 46.2 µM), most hits filed as inhibitors; actives 15% (n = 420,000); AID 686978, 2013; further: nearly all actives have a fitted effect of over 55% in size
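Stably hTDP1-transfected Tdp1-null chicken DT40 cells were treated with library compounds minus camptothecin and grown for at least 48 hr at 37 °C, after which cellular ATP was quantified by luminescence.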
RORgamma inh: qHTS for inhibitors of ROR gamma transcriptional activity | Potency, µM (top dose mostly 53.6 µM), hits mostly inhibitors | Drosophila S2 Gal4-RORgamma UAS-luciferase reporter, 20 h | AID 2551, 2010 | Nuclear receptor ROR-gamma (Mus musculus), P51450 | actives 5.4% (n = 310,000); further: nearly all actives have a fitted effect of over 60% in size
Target sequence (P51450 whole entry, looked up, the tested form may be a part): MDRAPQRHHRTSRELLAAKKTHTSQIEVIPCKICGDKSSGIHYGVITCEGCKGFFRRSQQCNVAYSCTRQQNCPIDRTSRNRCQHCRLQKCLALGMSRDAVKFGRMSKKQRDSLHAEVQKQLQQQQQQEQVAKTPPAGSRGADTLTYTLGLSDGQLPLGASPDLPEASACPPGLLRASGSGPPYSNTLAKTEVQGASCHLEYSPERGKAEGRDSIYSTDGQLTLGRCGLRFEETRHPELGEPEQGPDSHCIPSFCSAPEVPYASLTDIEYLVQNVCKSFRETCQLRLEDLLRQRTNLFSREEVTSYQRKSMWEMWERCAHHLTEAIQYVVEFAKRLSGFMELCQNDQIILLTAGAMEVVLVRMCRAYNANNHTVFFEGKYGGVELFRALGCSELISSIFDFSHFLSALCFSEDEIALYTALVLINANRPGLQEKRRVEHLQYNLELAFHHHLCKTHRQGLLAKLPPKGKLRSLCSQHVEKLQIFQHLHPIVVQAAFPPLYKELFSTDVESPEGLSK
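A Gal4/UAS one-hybrid system in insect cells: metallothionein-promoter Gal4–ROR gamma fusion plus Photinus luciferase reporter. Copper sulfate 700 uM final, 20 hr ambient incubation, luminescent detection after 10 min with reagent.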
DT40 TDP1 CPT: qHTS for Inhibitors of human tyrosyl-DNA phosphodiesterase 1 (TDP1): qHTS in cells in presence of CPT; chicken DT40 Tdp1-/-;hTDP1 cells + 20 nM CPT, ATP luminescence, 48 h; actives 12% (n = 420,000); Potency, µM (top dose mostly 46.2 µM), hits mostly inhibitors; AID 686979, 2013; further: nearly all actives have a fitted effect of over 55% in size
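Chicken DT40 Tdp1-/- cells complemented with human TDP1, 400 cells/well, exposed to compounds plus 20 nM camptothecin for at least 48 h at 37 C; viability read as ATP content by CellTiter-Glo luminescence.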
Gal4-VP16 FLuc: VP16 counterscreen qHTS for inhibitors of ROR gamma transcriptional activity. Drosophila S2 Gal4-VP16 UAS-luciferase, luminescence, 20 h. Potency, µM (series often up to 53.6 µM), hits mostly inhibitors. actives 3.5% (n = 310,000). AID 2546, 2010;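 further: Gal4-VP16 expression switched on by copper sulfate through the metallothionein promoter; nearly all actives have a fitted effect of over 50% in size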
Numbers stand for hits; - = inactive; ? = inconclusive; . = not tested or not shown; [ ] = dose if it differs, or a comment. The call rests on the fitted dose curve; in most records, active means well fitted curve in the direction sought with a large enough effect; inconclusive means small, poorly fitted or top-dose-only effect, or another doubt; inactive means no such curve, though single readings can be large; an effect the other way counts as inactive or inconclusive.

SMILES	TDP1 inh	DT40 TDP1 no CPT	RORgamma inh	DT40 TDP1 CPT	Gal4-VP16 FLuc
CCOc1ccc(NC(=O)Cn2c(=O)oc3cc(S(=O)(=O)N4CCCCCC4)ccc32)cc1	-	21µM	.	21µM	.
CCc1ccc(C(O)c2ncc(-c3cccc(OC)c3)[nH]2)cc1 (stereo not given)	.	9.2µM	.	?	.
CCOC(=O)c1c(NC(=O)CSc2ccccc2C(=O)O)sc(C)c1C	-	-	-	-	-
Cc1cc(C)c2nc(N3CCC(C(=O)NCC4CCCO4)CC3)sc2c1 (stereo not given)	-	-	-	-	-
CCCCS(=O)(=O)c1oc(-c2cccs2)nc1S(=O)(=O)c1ccc(F)cc1	-	0.58µM	.	0.82µM	.
O=C(c1cc(-c2cccs2)nc2ccccc12)N1CCN(c2ccccc2)CC1	-	?	-	?	-
CCC1CCc2c(sc(NC(=O)c3cnccn3)c2C(N)=O)C1 (stereo not given)	.	?	-[1.91 µM]	-	-
COc1cc2ncnc(NCc3cccc(F)c3F)c2cc1OC	.	?	-	?	-
COc1ccc2cc(Br)ccc2c1CC(=O)NC(C)C	-	?	-	-	-
COc1cccc(NS(=O)(=O)c2ccc(-c3cc(C)no3)s2)c1	-	23µM	.	?	.
O=c1oc2c3c(ccc2c2ccccc12)OCN(Cc1cccc(Cl)c1)C3	-	?	.	?	.
O=c1cc(NCCCO)c2ccccc2o1	-	-	-	-	-
CCOCC(=O)Nc1cc(-c2cn3cccnc3n2)ccc1C	-	-	-	-	-
Cc1ccc(N(CC(=O)N/N=C/c2ccc(OC3CSC3)cc2)S(=O)(=O)c2ccccc2)c(C)c1	-	?	-	?	-
CC(=O)Nc1ccc(-c2ccnc3c2CC(C)(C(=O)NCc2ccc(F)c(F)c2)O3)cc1 (stereo not given)	.	3.26µM	.	5.8µM	.
COc1ccccc1N1CCN(c2ccc(-c3nc(-c4ccccc4C)no3)cc2[N+](=O)[O-])CC1	-	-	.	-	.
Cc1cc(S(=O)(=O)NCC(C)C)ccc1OCC(=O)NCc1ccccn1	-	-	-	-	-
CS(=O)(=O)N1CCC2(CC1)CN(c1ccccn1)C2	.	-	-	-	-
O=C(Nc1ccccc1)NN(C(=O)CCl)c1ccccc1	-	3.3µM	?	3.3µM	?
CCOC(=O)c1c(NC(=O)C(Sc2ccccc2)c2ccccc2)sc(C(=O)N(C)C)c1C (stereo not given)	-	16µM	?	?	-
COc1ccc(C(=O)NC(=S)N(C)C2CCCCC2)cc1Br	-	?	0.71µM	?	0.71µM
CCCCn1nc(C(=O)NC2CCCCCC2)c2ccccc2c1=O	-	13µM	.	?	.
Cc1ccc(NC(=O)CN2CCC(NC(=O)Cc3ccccc3)CC2)cc1C	-	-	-	-	-
N#CCCCN1C(=O)C(=C(C#N)C#N)c2ccccc21	-	?	?	16µM	?
Cc1ccc(C)c(N2CCN(C(=O)C3CCC(CNS(=O)(=O)c4ccc(Br)s4)CC3)CC2)c1 (stereo not given)	-[12.3 µM]	5.8µM	.	5.8µM	.
SMILES	TDP1 inh	DT40 TDP1 no CPT	RORgamma inh	DT40 TDP1 CPT	Gal4-VP16 FLuc
c1ccc(Nc2cc(-c3ccccc3)nc3ncnn23)cc1	-	?	15.8µM	-	?
CCCCOC(=O)c1ccc(NC(=O)c2ccc(F)cc2F)cc1	.	?	.	-	.
Nc1ccccc1C(=O)NC(=O)Nc1ccc(Oc2ncc(Br)cn2)c(Cl)c1	.	0.018µM	.	0.0052µM	.
COc1ccc(C(=O)C2CCCN(Cc3cccn3-c3ccccn3)C2)c(OC)c1 (stereo not given)	-	6.5µM	-	8.2µM	-
COc1ccc(C)cc1-n1[nH]nnc1=S	-	-	-	-	-
Cc1cc(C(=O)N2CCC2(C)C(=O)Nc2cc(C(C)(C)C)nn2C)nn1C (stereo not given)	.	-	.	-	.
COc1cc2c(cc1OC)[C@H](C)N(C(=O)COc1ccccc1)CC2	.	-	-	-	-
CN(C)S(=O)(=O)c1ccc(Cl)c(NC(=O)CN2CCc3ccccc3C2)c1	-	20.6µM	-	18.4µM	-
COc1ccc(C(=O)NC23CC4CC(CC(C4)C2)C3)cc1OC	.	-	-[1.91 µM]	-	-
Cc1cc(/C=N/NC(N)=S)c(C)n1-c1cccc(Cl)c1	-	16.4µM	2.82µM	13µM	10µM
Cc1c(CCC(=O)N[C@@H](C)C(=O)O)c(=O)oc2cc3oc4c(c3cc12)CCCC4	.	-	-	-	?
Cc1cccc(N2CCN(C(c3cccs3)c3nnnn3C(C)(C)C)CC2)c1C (stereo not given)	-	22µM	-	18µM	-
COc1ccc(/C=N\NC(=O)c2ccccc2OC)cc1COc1c(F)c(F)c(F)c(F)c1F	-	-	-	-	-
O=C(C[C@H]1C[C@H](C(=O)N2CCCCC2)[C@@]2(CCc3ccccc3)c3[nH]c4ccc(Cl)cc4c3CCN2C1=O)NCc1ccco1	-	8.2µM	.	7.3µM	.
CCC1CN(C(=O)N2CCC(C(=O)NCc3cc(OC)ccc3OC)CC2)c2ccccc2O1 (stereo not given)	-	18µM	.	18µM	.
CCc1ccc(NC(=O)CCCn2nc(CC)n3c(cc4occc43)c2=O)cc1	-	-	-	?	-
CC(=O)c1ccc(NCC2COc3ccccc3O2)c([N+](=O)[O-])c1 (stereo not given)	-	13µM	?	?	-
CCCCN1C(N)=NC[C@@H]1CCCCN	.	-	.	-	.
CC1=C(C(=O)Nc2ccc(C)cc2C)C(c2ccccc2)n2ncc(C(=O)Nc3ccccc3)c2N1 (stereo not given)	-	?	.	?	.
Cn1c(N)c(C(=O)COC(=O)CCCOc2ccc(Cl)cc2Cl)c(=O)n(C)c1=O	-	-	-	-	-
CN(C(=O)c1ccc(S(=O)(=O)c2cccc(Cl)c2)c([N+](=O)[O-])c1)C1CCCCC1	-	5.2µM	-	3.7µM	?
CCOc1cccc(C(=O)Nc2cccc(-c3nnc(-c4ccc(C)cc4)o3)c2)c1	-	?	-	18µM	?
CC(NS(=O)(=O)c1ccc(Br)cc1)C(c1cccs1)N1CCN(C)CC1 (stereo not given)	-	?	-	?	-
COc1cnc(-c2ccccn2)nc1Oc1ccc(Cl)cc1	-	1.5µM	3.5µM	1.6µM	8.9µM
